Assay outcomes as filed in PubChem.
Hits are enriched below; roughly 2.9% of the tested compounds scored in any of these assays.
ZTA counter: counter-screen for EBNA-1 inhibitors: inhibitors of Epstein-Barr virus ZTA; ZTA-DNA binding, fluorescence polarization; hit rate 0.15% among 320,000; inhibition, % at 11 µM; in the data active = inhibition above about 33%
Target sequence (P03206 whole entry, looked up): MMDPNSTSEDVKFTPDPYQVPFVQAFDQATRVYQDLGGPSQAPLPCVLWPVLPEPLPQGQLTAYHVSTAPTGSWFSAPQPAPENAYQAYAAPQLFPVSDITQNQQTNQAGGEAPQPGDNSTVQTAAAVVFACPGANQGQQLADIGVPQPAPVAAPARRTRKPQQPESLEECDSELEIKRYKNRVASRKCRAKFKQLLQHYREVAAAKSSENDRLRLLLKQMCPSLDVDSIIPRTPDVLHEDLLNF
EBNA-1 inh: blocks EBNA-1 binding to DNA; EBNA-1 DNA binding, fluorescence polarization; inhibition, % at 14.8 µM; hit rate 0.34% among 300,000; in the data active = inhibition above about 28%
rCAG binder: binds r(CAG) RNA repeats; hit rate 1.3% among 370,000; inhibition, % at 3 µM; AID 651821; r(CAG) RNA repeat, TO-PRO-1 dye displacement fluorescence;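 active = inhibition above the plate cutoff, the mean of all test compounds on that plate plus 3 SD, cut at about 35% in these data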;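 note: 0% = DMSO alone and 100% = 100 µM mitoxantrone as full dye displacement; higher means more dye released from RNA so lower well fluorescence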
PAFAH1B2 FP inh: inhibitors of human PAFAH1B2; P68402; recombinant PAFAH1B2, FP-rhodamine activity probe, fluorescence polarization; inhibition, % at 3.39 µM; hit rate 1.2% among 340,000;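 active = inhibition above the mean of all tested compounds plus 3 SD, cut at about 24% in these data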;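 note: 0% = enzyme with DMSO and 100% = wells lacking PAFAH1B2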
Target sequence (P68402 whole entry, looked up): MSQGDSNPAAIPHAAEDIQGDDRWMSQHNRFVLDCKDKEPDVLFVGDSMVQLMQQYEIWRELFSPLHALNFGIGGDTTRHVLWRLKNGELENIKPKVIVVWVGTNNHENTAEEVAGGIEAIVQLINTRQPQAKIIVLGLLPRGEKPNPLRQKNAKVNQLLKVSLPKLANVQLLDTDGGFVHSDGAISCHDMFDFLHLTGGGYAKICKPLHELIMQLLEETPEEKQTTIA
PAFAH2 inh: PAFAH2 (human) inhibition; Q99487; hit rate 0.99% among 340,000; AID 492956; recombinant PAFAH2, FP-rhodamine activity probe, fluorescence polarization; inhibition, % at 3.39 µM;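 active = inhibition above the mean over all tested compounds plus 3 SD, cut at about 30% in these data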;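 note: inhibitors block probe labeling of enzyme so polarization drops; 0% = enzyme with DMSO and 100% = wells lacking PAFAH2 protein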
PAFAH1B3 FP inh: blocks human PAF acetylhydrolase 1B catalytic subunit 3 | Q15102 | recombinant PAFAH1B3, FP-rhodamine probe, fluorescence polarization | inhibition, % at 3.39 µM | hit rate 0.28% among 340,000 | AID 492972;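 active = inhibition above the screen-wide average of all tested compounds plus 3 SD, cut at about 25% in these data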;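 note: 0% = enzyme with DMSO only and 100% = wells lacking PAFAH1B3 protein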
Target sequence (Q15102 whole entry, looked up): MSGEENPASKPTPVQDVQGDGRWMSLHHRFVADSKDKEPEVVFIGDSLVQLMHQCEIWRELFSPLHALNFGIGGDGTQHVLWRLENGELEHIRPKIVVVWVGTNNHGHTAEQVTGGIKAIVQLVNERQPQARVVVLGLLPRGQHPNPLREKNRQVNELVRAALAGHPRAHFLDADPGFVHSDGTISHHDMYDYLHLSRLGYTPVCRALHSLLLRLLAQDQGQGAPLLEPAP
rCAG binder conf: r(CAG) RNA repeat binding, confirmation; hit rate 70% among 4,300; shares compounds with rCAG binder; inhibition, % at 3 µM; TO-PRO-1 dye displacement fluorescence;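 active = inhibition above a per-plate cutoff, the mean inhibition of sample wells plus 3 SD, cut at about 35% in these data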;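 note: loss of TO-PRO-1 fluorescence as compound displaces dye from 1x1 AA loop RNA; 0% = DMSO only wells and 100% = 100 µM mitoxantrone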
DNA CAG counter: counter-screen for rCAG RNA binders: DNA CAG dye complex inhibitors. d(CAG) DNA oligo TO-PRO-1 dye displacement, fluorescence. shares compounds with rCAG binder. hit rate 94% among 4,300. inhibition, % at 3 µM;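 active = inhibition above its plate's cutoff, the mean test-well inhibition plus 3 SD, cut at about 4.8% in these data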;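 note: 0% = DNA dye mix with DMSO and 100% = 100 µM mitoxantrone; hits displace the dye from DNA and so lower well fluorescence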
The depositor's hits bear a star.

Screening Cc1ccc(S(=O)(=O)N2[C@@H](c3ccccc3)C(C(=O)O)=CC[C@H]2c2ccc3c(c2)OCO3)cc1 returned ZTA counter -5.2, EBNA-1 inh 2.2, rCAG binder 54.3*, PAFAH1B2 FP inh 13.9, PAFAH2 inh -3.4, PAFAH1B3 FP inh 8.5, rCAG binder conf 43.0* and DNA CAG counter 10.9*.
Cc1cc(C)c(NC(=O)C2C(=O)Nc3ccccc3C(=O)N2C(C)(C)C)c(C)c1 (stereo not drawn) was read as rCAG binder 4.4.
COc1cccc(C(=O)Nc2ccc3c(c2)C(=O)NC3=O)c1 was read as ZTA counter 11.2, EBNA-1 inh 2.8, rCAG binder 3.6, PAFAH1B2 FP inh 0.8, PAFAH2 inh 2.4 and PAFAH1B3 FP inh 2.6.
`O=C1/C(=C/c2cccc(F)c2)SC(=S)N1NS(=O)(=O)c1ccccc1` gave ZTA counter 0.8, EBNA-1 inh 4.8, rCAG binder 62.0*, PAFAH1B2 FP inh 11.9, PAFAH2 inh 4.6, PAFAH1B3 FP inh 7.0, rCAG binder conf 64.8* and DNA CAG counter 17.2*.
`CCN(Cc1cn(Cc2ccccc2)nn1)S(=O)(=O)c1ccc(N2CCCC2)cc1Br` gave rCAG binder 7.1.
O=C(O)C(=Cc1ccncc1)c1cccc2ccccc12 was read as rCAG binder 1.8.
COc1cc(/C=C2\CC/C(=C\c3cc(OC)c(O)c(OC)c3)C2=O)cc(OC)c1O was read as ZTA counter -0.1, EBNA-1 inh -3.3, rCAG binder 35.6*, PAFAH1B2 FP inh 17.4, PAFAH2 inh 0.9, PAFAH1B3 FP inh 2.3, rCAG binder conf 40.5* and DNA CAG counter 15.5*.
For Cc1nc(Nc2nc(CSc3nc4ccccc4[nH]3)cc(=O)[nH]2)nc2ccccc12 the results were ZTA counter 17.8, EBNA-1 inh -4.1, rCAG binder 41.4*, PAFAH1B2 FP inh -3.4, PAFAH2 inh -18.1, PAFAH1B3 FP inh -2.5, rCAG binder conf 31.6 and DNA CAG counter 21.3*.
For Cc1ccc(-n2nnnc2SCc2nc3sc(C)c(C)c3c(=O)[nH]2)cc1 the results were ZTA counter -9.0, EBNA-1 inh -8.5, rCAG binder 2.4, PAFAH1B2 FP inh -1.2, PAFAH2 inh -14.8 and PAFAH1B3 FP inh -3.4.
CCc1nnc(NS(=O)(=O)c2ccc(NC(=O)c3cc(Cl)ccc3[N+](=O)[O-])cc2)s1 was read as rCAG binder 45.2*, PAFAH1B2 FP inh 1.8, PAFAH2 inh 1.2, PAFAH1B3 FP inh 3.2, rCAG binder conf 24.9 and DNA CAG counter 5.9*.
`CN(CCC#N)C(=O)COC(=O)c1c2c(nc3ccccc13)/C(=C/c1ccco1)CC2` gave ZTA counter -1.9, EBNA-1 inh 11.1, rCAG binder 68.9*, PAFAH1B2 FP inh 3.1, PAFAH2 inh 8.9, PAFAH1B3 FP inh 7.3, rCAG binder conf 51.8* and DNA CAG counter 28.5*.
`O=C(O)c1cc(-c2ccc(-c3ccc(F)cc3)o2)nc2ccccc12` gave ZTA counter -5.8, EBNA-1 inh -11.8, rCAG binder 37.4*, PAFAH1B2 FP inh 5.8, PAFAH2 inh -1.3, PAFAH1B3 FP inh 4.5, rCAG binder conf 17.4 and DNA CAG counter 4.3.
Screening NNS(=O)(=O)c1ccc2c(c1)Cc1cc(S(=O)(=O)NN)ccc1-2 returned ZTA counter 11.8, EBNA-1 inh 5.0, rCAG binder 41.9*, PAFAH1B2 FP inh -1.0, PAFAH2 inh -5.1, PAFAH1B3 FP inh 3.9, rCAG binder conf 5.9 and DNA CAG counter 4.0.
CCC(CC)c1nn2c(N)c(/C=C3\C=Nc4ccccc43)c(=O)nc2s1 was read as ZTA counter -17.8, EBNA-1 inh 0.7, rCAG binder 9.2, PAFAH1B2 FP inh 2.7, PAFAH2 inh 15.2 and PAFAH1B3 FP inh 8.8.
CCn1c(C)nc2cc(C(=O)NNC(=S)Nc3ccc(Cl)cc3Cl)ccc21 was read as ZTA counter -0.3, EBNA-1 inh -5.1, rCAG binder 57.8*, PAFAH1B2 FP inh 7.3, PAFAH2 inh -1.7, PAFAH1B3 FP inh 0.3, rCAG binder conf 48.9* and DNA CAG counter 16.3*.
For CCOC(=O)C1CCN(S(=O)(=O)c2ccc3c4c2CC(=O)N4CC(C)S3)CC1 (stereo not drawn) the results were ZTA counter -0.5, EBNA-1 inh -4.2, rCAG binder 6.5, PAFAH1B2 FP inh -5.0, PAFAH2 inh 3.6 and PAFAH1B3 FP inh 6.7.
COc1ccc(S(=O)(=O)N2CCCCCC2)cc1NS(=O)(=O)c1cc(C(=O)O)cc(C)c1C was read as ZTA counter 23.3, rCAG binder 46.6*, PAFAH1B2 FP inh 6.6, PAFAH2 inh -0.6, PAFAH1B3 FP inh -1.4, rCAG binder conf 17.4 and DNA CAG counter 5.9*.
Screening Cc1c(N/N=C(\C#N)C(=O)c2ccc(Cl)cc2)c(=O)n(-c2ccccc2)n1C returned ZTA counter 16.3, EBNA-1 inh 7.5, rCAG binder 37.0*, PAFAH1B2 FP inh 3.9, PAFAH2 inh -1.3, PAFAH1B3 FP inh 7.4, rCAG binder conf 32.2 and DNA CAG counter 10.1*.
COC(=O)C1CN(Cc2cn(Cc3ccc(Cl)cc3)nn2)CCS(=O)(=O)N1Cc1ccc(C)cc1 (stereo not drawn) was read as rCAG binder -0.8.
`Fc1ccc(-c2n[nH]c(=S)n2N=Cc2cccc(OCc3ccccc3)c2)cc1` gave rCAG binder 58.2*, rCAG binder conf 51.4* and DNA CAG counter 18.3*.
For COc1cccc(C(=O)Nc2nnc(S(=O)(=O)N(C)Cc3ccc(F)cc3)s2)c1 the results were ZTA counter 11.6, EBNA-1 inh -1.3, rCAG binder 70.0*, PAFAH1B2 FP inh 0.1, PAFAH2 inh 3.8, PAFAH1B3 FP inh 10.5, rCAG binder conf 64.9* and DNA CAG counter 25.4*.
`C/C(=N\Nc1nc(-c2cc(C)ccc2C)cs1)c1cc2c(ccc3ccccc32)oc1=O` gave ZTA counter 18.8, EBNA-1 inh 23.8, rCAG binder 47.1*, PAFAH1B2 FP inh -6.0, PAFAH2 inh 12.5, PAFAH1B3 FP inh -5.0, rCAG binder conf 45.2* and DNA CAG counter 23.2*.
`COc1ccc(CN2CN3Cc4ccccc4C3CS2(=O)=O)cc1` (stereo not drawn) gave rCAG binder 6.1.
`Cc1ccc(C=C2C(=O)c3ccccc3C2=O)o1` gave ZTA counter -2.1, EBNA-1 inh 2.5, rCAG binder 14.1, PAFAH1B2 FP inh -5.7, PAFAH2 inh -0.9 and PAFAH1B3 FP inh -2.3.
Screening COc1cccc(/C=N/NC(=S)NC2CC3CC2C2C=CCC32)c1O (stereo not drawn) returned ZTA counter 15.4, EBNA-1 inh 14.2, rCAG binder 3.2, PAFAH1B2 FP inh 3.8, PAFAH2 inh 22.1 and PAFAH1B3 FP inh 5.5.
